Bioassay records as filed in PubChem.
This is a sample that favours compounds with a hit; in the whole collection about 14% have one here.
HCMV antiviral: human cytomegalovirus inhibition; HFF cells, HCMV-luciferase reporter, 72 h; stronger effect = lower value; activity change, negative = inhibition, % at 57.5 µM; 4.5% of 410,000 active; AID 1259415; in the data active = activity change below about -60%; inconclusive = no clear call, values can overlap the other calls; inactive = above about -39%
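Cell-based, HFFs, 1000 cells/well, 16 h 37C; cpds in DMSO + HCMV-luc, MOI 1 PFU/cell; 72 h 37C; OneGlo luminescence after 5 min RT; norm. to buffer vs Salinomycin 10uM.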
Giardia FBPA inh: inhibitors of Giardia lamblia fructose-1,6-bisphosphate aldolase. A8B2U2. purified Giardia FBPA. Potency, µM (highest dose often 59.6 µM), for the others: top-dose activity, negative = inhibition, usual class: inhibitors. 0.71% of 290,000 active; note: potency is the fitted concentration of half-maximal effect; nearly all actives have a fitted effect of over 55% in size
Target sequence (A8B2U2 whole entry, looked up): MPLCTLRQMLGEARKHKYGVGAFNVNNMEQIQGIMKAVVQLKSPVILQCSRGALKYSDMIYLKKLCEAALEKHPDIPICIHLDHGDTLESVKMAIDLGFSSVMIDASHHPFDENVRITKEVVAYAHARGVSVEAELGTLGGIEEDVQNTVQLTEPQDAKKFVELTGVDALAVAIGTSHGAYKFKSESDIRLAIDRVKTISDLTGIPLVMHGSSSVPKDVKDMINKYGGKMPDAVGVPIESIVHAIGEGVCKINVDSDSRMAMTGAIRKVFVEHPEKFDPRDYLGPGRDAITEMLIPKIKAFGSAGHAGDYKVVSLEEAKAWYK
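40 nM FBPA preincubated 10 min at RT with compound (up to 57.5 uM final), then substrate plus GAPDH/TPI/NAD/arsenate coupling and diaphorase/resazurin added. Fluorescence read after 20 min at RT, 525/598 nm.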
Pf growth 96h: P. falciparum growth inhibition at 96 hours. P. falciparum luciferase reporter growth, 96 h. Potency, µM (titrated, usually from 28.7 µM), for the others: top-dose activity change, negative = inhibition, actives largely listed as inhibitors. AID 504834. 6.9% of 320,000 active; note: potency is the fitted concentration of half-maximal effect
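Luminescence readout: decreased luciferase signal marks inhibited growth of reporter-expressing P. falciparum in infected red cells (2% hematocrit, 0.05% parasitemia final), exposed to compound two generations (96 h, 37 C, 5% CO2).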
Sm TGR inh: S. mansoni TGR enzyme inhibition | purified TGR, DTNB reduction, TNB absorbance 405 nm | Potency, µM (top dose mostly 114 µM), for the others: at the top dose activity change, negative = inhibition, usual class: inhibitors | Q962Y6 | AID 485364 | 3% of 360,000 active; note: potency is the fitted concentration of half-maximal effect; nearly all actives have a fitted effect of over 60% in size
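TGR 20 nM + NADPH 100 uM (dispensed conc.), cpd preinc 15 min RT; start with NADPH (500 uM addition) then DTNB (15 mM addition). Kinetic TNB absorbance, 405 nm filter. Four-parameter Hill fit across titration.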
Pf growth 48h: inhibits P. falciparum growth in the first generation, 48 h. P. falciparum luciferase growth in erythrocytes, 48 h. 5.9% of 310,000 active. AID 504832. Potency, µM (doses to about 28.7 µM), without a hit: at the highest dose activity change, negative = inhibition, most hits filed as inhibitors; note: potency is the fitted concentration of half-maximal effect
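Luciferase-expressing parasites in RBCs, 2% Hct / 0.1% parasitemia final; RPMI 1640 + 0.5% Albumax; 37 C, 5% CO2, one generation; luminescence read-out, lower signal = inhibition.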
* hit, by the source's call; ? = inconclusive; . = no result shown; [ ] = remark or other dose. Unless noted, calls come from the whole dose curve; as a rule, active = well fitted curve in the direction sought with a large enough effect; inconclusive = small, poorly fitted or top-dose-only effect, or another doubt; inactive = no such curve, though single readings can be large; an effect the other way counts as inactive or inconclusive. % is set by controls: 0 for no effect and ±100 for the full control effect.

SMILES	HCMV antiviral	Giardia FBPA inh	Pf growth 96h	Sm TGR inh	Pf growth 48h
CCOc1ccc(CCNC(=O)CCS(=O)(=O)c2ccc(Br)cc2)cc1OCC	-28.5	-0.7%	-7.5%	-1.0%	-6.7%[0.00184 µM]
CN(C)c1cc2c(cc1NC(=O)c1ccccc1Cl)n(C)c(=O)n2C	-18.6	-5.4%	?	-21.6%	?
Cc1ccccc1NC(=O)Cc1nc(COC(=O)c2ccc([N+](=O)[O-])cc2)cs1	-10.6	.	25.8%	-2.7%	17.8%
CC(C)C(=O)NNC(=O)c1cc2sccc2s1	-19.7	2.0%	-0.3%	-2.5%	54.4%
O=c1c2ccccc2nc(/C=C/c2ccc3c(c2)OCO3)n1CCCO	.	0.3%	30.7%	-0.6%[57.1 µM]	12.7%
COc1ccc(/C=C/C(=O)NC(=S)Nc2ccccc2)cc1OC	-32.4	-9.7%	15.6%	-28.2%	15.3%
Fc1cccc(CSc2nc3ncccc3[nH]2)c1	59.6	-15.3%	11.7µM*	18.0%	?
COc1cccc(NC(=S)NCCC(c2ccccc2)c2ccccc2)c1	-17.3	3.6%	?	38.7%	?
CCOC(=O)[C@]12CCCC=C1N(Cc1ccco1)C(=O)[C@H](CC(=O)NCCc1ccccc1OC)C2	5.8	.	.	.	.
O=S(=O)(Cc1cc(Oc2ccccc2)nc(-c2ccccc2)n1)c1ccccc1	-23.6	12.7%	27.3%	37.3%	36.6%
COC(=O)C1=C(c2ccc(OC(F)(F)F)cc2)C[C@@H]2CC[C@H]1N2C(=O)NCCOc1ccccc1	-8.3	.	4.65µM*	-11.8%	11.7µM*
CCN(CC)S(=O)(=O)c1ccc(OC)c(NC(=O)c2ccc([N+](=O)[O-])cc2)c1	-7.0	0.3%	-2.3%	-7.4%	-4.3%
CCNc1nc(-c2sc(NC(=O)C(C)(C)C)nc2C)c(-n2cc(-c3ccccc3)nn2)s1	-70.4*	.	.	.	.
CCOC(=O)CSc1nc2cc(C(=O)OC)ccc2c(=O)n1CCN1CCOCC1	-8.4	1.6%	?	2.0%	47.9%
COCCn1c(C)cc(C2=NNC(=NC(C)(C)C)SC2)c1C	-19.2	-20.4%	?	-1.0%	11.7µM*
COc1cccc(NC(=O)c2sc3nc(C)c(C(=O)Nc4ccc(C)cc4C)c(-c4ccccc4Cl)c3c2N)c1	49.6	.	.	1.8%	.
c1cc(N2CCCC2)ccc1C(c1nnnn1C1CCCCC1)N1CCOCC1 (stereo not drawn)	-3.1	-7.3%	-2.0%	?	0.0%
CCC1S/C(=N/N=C/c2cccs2)NC1=O (stereo not drawn)	5.4	-6.9%	?	13.0%	-8.7%
OCC1(CCOc2ccccc2)CCN(Cc2nc3ccc(F)cc3[nH]2)CC1	-61.8*	0.3%	62.2%	-24.5%	?
O=[As]O[As]=O (stereo not drawn)	.	.	1.9µM*	.	1.9µM*
Cc1ccc(NN2C(=O)C=C(c3ccc(Cl)cc3)C2=O)cc1	235.7	-1.9%	?	-13.9%	.
CCCOc1ccc(C(=O)Nc2cccnc2)cc1	54.9	5.6%	21.4%	0.0%	184.1%
FC(F)(F)c1cccc(C2NCc3ccccc3-n3cccc32)c1 (stereo not drawn)	?	1.7%	4.65µM*	7.1%	-20.9%
N=c1n(CC(=O)c2ccc(Br)cc2)c2ccccc2n1Cc1ccccc1	-60.5*	.	?	-5.2%	?
COc1ccccc1C1(CCNC(C)c2cccs2)CCOC(C(C)C)C1 (stereo not drawn)	-15.7	2.8%	8.28µM*	-4.5%	8.28µM*
SMILES	HCMV antiviral	Giardia FBPA inh	Pf growth 96h	Sm TGR inh	Pf growth 48h
COc1ccc(S(=O)(=O)N2CCc3cc(OC)c(OC)cc3C2)cc1	-31.3	-1.8%	-5.9%	-0.3%	0.828µM*
Cc1ccc(Cl)cc1-n1ncc2c(Nc3ccc4c(c3)OCCO4)ncnc21	-88.4*	.	.	2.1%	.
CCCCCn1c(=O)c(C(=O)Nc2ccccc2S(N)(=O)=O)c(O)c2ccccc21	-100.8*	-6.4%	8.0%	4.2%	32.7%
COc1cccc(CNC(=O)COc2cc3c(c4oc(=O)cc(C)c24)CCC(C)(C)O3)c1	?	-9.1%	13.1µM*	3.0%	9.28µM*
O=C(NC1CCCCC1)C(c1cccnc1)N(C(=O)CCl)c1ccc(F)cc1 (stereo not drawn)	-99.1*	0.1%	-1.1%	-5.4%	?
CCCNC(=O)CN1C(=O)NC(CC)(c2ccc(F)cc2)C1=O (stereo not drawn)	12.7	-3.1%	-1.0%	3.6%	25.4%
Cc1cc(O)c(C)c2sc(N)nc12	.	-16.2%	.	.	.
O=C1N/C(=N\N=C\c2cccs2)SC1Cc1cccc(Cl)c1 (stereo not drawn)	-5.5	-3.2%	8.3%	7.6%	13.1µM*
CN(c1ccccc1)C1CCCCC1NS(=O)(=O)c1ccc(Cl)cc1 (stereo not drawn)	-24.4	-3.2%	?	-21.5%	6.57µM*
CSc1sc(C(=O)NCC2CC2)cc1S(=O)(=O)C(C)C	-2.4	0.2%	-4.2%	0.9%	2.33µM*
CCCc1cc(=O)oc2cc(OCC(=O)N3CCN(C(=O)C4COc5ccccc5O4)CC3)ccc12 (stereo not drawn)	48.0	.	11.7µM*	-17.1%	?
O=C(NCc1cccc(F)c1)[C@@H]1[C@@H](CO)[C@@H]2Cn3c(cccc3=O)[C@H]1N2C(=O)c1cnccn1	-8.9	.	.	.	.
COc1ccc(NC(=S)NC2CCCCC2)c(OC)c1	-25.5	-3.2%	?	-9.6%	-12.1%
CC1CCN(C(=O)c2[nH]cnc2C(=O)Nc2ccon2)CC1	1.8	.	22.8%	39.8µM*	9.2%
CCOc1cc2c(cc1OCC)-n1cccc1C(c1c(O)cccc1OC)NC2 (stereo not drawn)	20.9	-7.7%	-27.6%	-18.7%	13.1µM*
O=C(Nc1ccc(S(=O)(=O)N2CCCC2)cc1)c1ccc(Br)o1	-11.6	-2.0%	25.1%	1.9%	?
O=C1CSC(=S)N1N=Cc1ccc2c(c1)OCO2	-13.5	.	.	.	.
COC(=O)C(O)(c1ccccc1)C(Nc1ccc(OC)cc1)c1ccc(Br)cc1 (stereo not drawn)	-4.8	.	.	.	.
Cc1ccc(SCC(=O)Nc2cccc(-c3nnc(-c4ccco4)o3)c2)cc1	-98.6*	-0.6%	28.2%	-10.2%	-91.5%
CCCCc1cc(=O)oc2c(CN(C)C)c(O)ccc12	47.8	-2.0%	-22.1%	10.2%	?
